# Screening data (PubChem)
# HIF-2a block: inhibitors of HIF-2a | 786-0 RCC cells HIF-2a reporter, luciferase luminescence, overnight | inhibition, % at 18.8 µM | 0.72% of 360,000 active;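 active means inhibition of the luminescence signal of 40% or more relative to plate controls, in a single-dose primary screen at 18.75 µM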
# Peg3 prom inh: Peg3 promoter activity inhibition. inhibition, % at 20 µM. HeLa PEG-Prom luciferase reporter, luminescence, overnight. AID 588405. 1.7% of 360,000 active;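 active means inhibition of at least 50% at 20 µM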
# TRPM1 prom inh: inhibitors of MITF-driven TRPM1 promoter in melanoma cells; inhibition, % at 12.5 µM; AID 488899; SK-MEL-5 TRPM1 promoter luciferase, 24 h; 0.83% of 330,000 active;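 active means mean inhibition across replicates of 60% or more, whatever share of single replicates reaches that level; inconclusive means some that reach 60%, reason not given; inactive means mean inhibition across replicates below 60%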
# CF NFkB block: inhibitors of cystic fibrosis induced NF-kB; KKLEB NF-kB-GFP reporter, PAF-induced, GFP fluorescence overnight; AID 588850; inhibition, % at 5 µM; 0.86% of 360,000 active;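 active means at least 50% inhibition at 5 µM, scaled per plate between neutral and stimulator controls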;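 further: PAF is a Pseudomonas aeruginosa culture filtrate used as stimulus; plate controls were PAF-stimulated DMSO wells for no effect and unstimulated DMSO wells for full effect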
# Shn3 3UTR inh: inhibitors of Schnurri-3 3'UTR reporter in osteoblasts; Clone20 osteoblast Shn3 3'UTR firefly luciferase, 24 h; inhibition, % at 12.5 µM; 0.52% of 360,000 active; AID 588674;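 active means mean inhibition of at least 75% with every replicate also reaching 75%; inconclusive means mean inhibition at least 75% but some replicate below; inactive means mean inhibition below 75%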;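 further: 0% = median of neutral control wells and 100% = pilot-screen positive control compound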
# KKLEB tox: reduces viability of KKLEB cystic fibrosis airway cells; KKLEB CF airway cells viability, ATPlite luminescence, overnight; stronger effect = lower value; cells stimulated with P. aeruginosa culture filtrate; activity change (cytotoxicity), % at 5 µM; 0.36% of 360,000 active; AID 602141;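 active means corrected activity change at or below -50% at 5 µM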
# An asterisk follows results filed as active; ? = inconclusive; . = no result shown. The list is not random: actives were taken first. Their share in the collection is about 2.7%.
SMILES,HIF-2a block,Peg3 prom inh,TRPM1 prom inh,CF NFkB block,Shn3 3UTR inh,KKLEB tox
COC(=O)[C@]12CCCCC=C1N(Cc1ccco1)C(=O)[C@H](CC(=O)N1CCOCC1)C2,13,.,.,.,.,.
O=C(Nc1ccccc1)C1Cc2c(-c3ccco3)ccnc2O1 (stereo unspecified),-26,-15,.,23,-1,-33
CCCCCCc1cc2cc(C(=O)Nc3cccc(OC)c3)c(=O)oc2cc1O,8,30,35,66*,1,-63*
CCCNCC1C(Oc2ccc(Cl)cc2Cl)C(=O)N1c1cccc(C)c1C (stereo unspecified),6,62*,11,20,28,-13
CC[C@]12c3[nH]c4cc(CCC(=O)N(C)C)ccc4c3CCN1C(=O)[C@@H](CC(=O)NC/C=C(\C)CCC=C(C)C)C[C@@H]2C(=O)N1CCN(C(=O)c2ccco2)CC1,-79,21,51,-138,87*,8
O=C(CNC(=O)c1cccc(-n2cccc2)c1)Nc1ccccc1Br,-35,-13,.,-29,-23,7
O=C(Cn1nc(CNc2ccc(Cl)cc2)[n+]2c1CCCCC2)c1ccccc1,-2,3,16,4,-9,6
O=C1CCC(=O)c2oc3ccccc3c2N1,5,8,7,-25,14,9
Cc1cccc(CSc2nc(N)c(C#N)c(-c3cccs3)c2C#N)c1,25,63*,8,19,47,-20
COc1ccc(/C=N/NC(=O)c2ccc(NS(=O)(=O)c3cccs3)cc2)cc1,-34,104*,-15,-48,-7,-8
Brc1ccc2ncnc(Nc3ccc(N4CCOCC4)cc3)c2c1,5,3,11,67*,-5,2
Cc1cc(C)c(C)c(S(=O)(=O)N2CCNC(=O)C2)c1C,14,-1,.,6,11,1
C=CCNc1nc(-c2ccccn2)nnc1-c1ccccc1,7,35,78*,28,91*,-31
CN1CCN(C2=Cc3ccccc3Sc3cc(F)c(F)cc32)CC1,11,15,-27,5,-6,-10
O=C(O)C1Cc2ccccc2CN1S(=O)(=O)c1ccc(Cl)cc1 (stereo unspecified),13,7,-5,59*,6,-78*
COc1ccc(C2=Nc3ccccc3N(C(=O)c3ccncc3)C2C(=O)NC(C)(C)C)cc1 (stereo unspecified),-76,.,.,.,.,.
CCCC1NC(=O)c2cc3ccccc3cc2-n2c1nc1cc(F)ccc1c2=O (stereo unspecified),19,27,.,5,1,-3
C[C@H](O)[C@H](O)[C@H]1CNc2nc(N)[nH]c(=O)c2N1,1,-13,-1,18,8,9
Cc1scc(C(=O)N/N=C/c2ccco2)c1C,-139,-156,-41,-3,-57,5
CN(C)CCCN(C(=O)COc1ccc(Cl)cc1)c1nc2cc3c(cc2s1)OCO3,0,64*,19,-14,11,-11
CCOC(=O)c1cc2c(N)c(C(=O)c3cc(C#N)c(SC)nc3C)sc2nc1C,-4,28,9,48,18,-64*
CCCc1cn(CC(C)n2c(=O)c3ccccc3n2Cc2cc(C(C)C)no2)nn1 (stereo unspecified),3,.,.,.,.,.
NC(=O)CC(NC(=O)Cc1ccc(Br)cc1)c1ccc(NC2CCCC2)c([N+](=O)[O-])c1 (stereo unspecified),-23,61*,-37,1,16,-31
Cc1ccc(/C=N/Nc2ccc3ccccc3n2)o1,8,-21,25,-38,30,-10
O=C(N/N=C/c1cccs1)C(=O)Nc1cccc(Cl)c1,-105,-71,-9,-14,-7,4
SMILES,HIF-2a block,Peg3 prom inh,TRPM1 prom inh,CF NFkB block,Shn3 3UTR inh,KKLEB tox
Oc1c(CN2CCCCC2)cc(Br)c2cccnc12,-7,39,75*,-2,56,-20
Cc1ccc(NC(=O)c2ccccc2NS(=O)(=O)c2ccc(F)cc2)cc1S(=O)(=O)N1CCCCC1,11,52*,30,48,71,-26
Cc1nnc(C)n1/N=C/c1cc2ccccc2nc1Cl,15,78*,9,-16,7,1
COC(=O)c1cc(=O)n(CCc2ccccc2F)c(=Nc2ccc(F)c(Cl)c2)s1,91*,91*,.,36,80,-28
CCCCOC(=O)c1[nH]c2c(c1C)C(=O)CC(c1cc(OC)c(OC)c(OC)c1)C2 (stereo unspecified),8,21,.,3,82*,-7
Clc1ccc2c(NCc3ccccc3)ccnc2c1,-5,-1,28,5,90*,-2
Nc1c(S(=O)(=O)c2ccccc2)c2nc3ccccc3nc2n1/N=C/c1cccc(O)c1,-15,87*,15,-14,49,21
CCOc1cc(CNC2CCCC2)cc(Cl)c1OCc1ccc(F)cc1,-1,91*,15,11,36,-21
O=C(O)C1=CCC=CC1C(=O)O (stereo unspecified),11,-16,.,5,-21,-9
C=CCn1c(SCC(=O)Nc2sccc2C(N)=O)nc2ccccc2c1=O,13,35,8,-14,66,6
Cc1nc(NC(=O)c2cccc(-c3cc4ccccc4oc3=O)c2)ccc1Br,-55,79*,7,7,-47,-6
c1ccc(CCNCCCOc2cccc3ccccc23)cc1,12,50*,-2,22,-14,6
O=C(O)c1ccccc1C(=O)OCC1CCC(=NO)CC1 (stereo unspecified),14,-3,.,25,-3,-2
CCN(CC)CCC(c1ccc(N(C)C)cc1)c1c(OC)cc(OC)c2ccc(=O)oc12 (stereo unspecified),-3,13,8,-23,15,-1
O=[N+]([O-])c1ccc(Cl)cc1C=NNc1ccccn1,-9,-7,8,-25,-14,3
COC(=O)c1ccccc1NC(=S)N(Cc1ccc2c(c1)OCO2)Cc1cc2cc(OC)ccc2[nH]c1=O,-1,23,1,-1,89*,-10
COc1ccc(OC)c(NC(=O)C2(C)CCN2C(=O)CCC2CCCC2)c1 (stereo unspecified),6,16,.,5,24,-3
CCCN(CCC)CCNC(=O)c1cc2c(-c3ccccc3F)nn(C)c2s1,11,14,10,-16,18,-4
COc1cc2sc(-c3ccccc3OC)c(-c3ccc(OCCN4CCOCC4)cc3)c2cc1OC,7,30,-4,9,15,7
Cc1cccc(NC(=O)CSc2nc(C)c(CC(=O)c3ccc(Br)cc3)c(C)c2C#N)c1C,17,71*,76*,26,49,-34
